Test results: PubChem BioAssay AID1850 (Southern Research Specialized Biocontainment Screening …, 2009)
The whole screen tested about 310,000 compounds, of which about 1,000 (0.32%) were called active. These entries were drawn from the full list. Potency and affinity values are given separately. Values without a mark were called inactive. How the calls were made is not given here.

Assay: PhoP regulon inhibitors, Salmonella typhi PhoP promoter GFP reporter, confirmatory (AID 1850);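 further: 0% = induced wells with vehicle and 100% = uninduced wells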
Conditions: fluorescence, 4 h, at 50 µM, hits give high values

SMILES	inhibition [%]
N/C(=N\OS(=O)(=O)c1ccc(Cl)cc1)c1ccncc1	-3.25
N/C(=N\OC(=O)c1ccccc1)c1cccnc1	-1.82
N/C(=N\OC(=O)COc1ccc2ccccc2c1)c1cccnc1	-4.96
N/C(=N\OS(=O)(=O)c1ccccc1)c1ccncc1	6.44
N/C(=N\OS(=O)(=O)c1ccc2ccccc2c1)c1ccncc1	9.71
N/C(=N\OC(=O)c1ccc(Cl)cc1)c1cccnc1	8.82
O=C(COC(=O)c1ccc([N+](=O)[O-])o1)Nc1cccc(S(=O)(=O)N2CCCCC2)c1	9.11
CC(=O)N(C)c1ccc(NS(=O)(=O)c2cc(Cl)ccc2Cl)cc1	-11.6
CCOC(=O)C1C(=O)C=C(c2cccs2)CC1c1ccccc1C (stereo unspecified)	-6.96
CCCCOc1ccc(C(=O)N2CC(C)OC(C)C2)cc1 (stereo unspecified)	-8.56
CC1CN(C)C(C)CC1OC(=O)C(c1ccccc1)c1ccccc1 (stereo unspecified)	-11.9
Cc1ccc(N2OC3C(=O)NC(=O)C3C2c2ccco2)cc1 (stereo unspecified)	-16
Cc1ccc(C(C)C)c(OCc2nn(CC(=O)c3ccc(Cl)cc3)c3[n+]2CCCCC3)c1	-26.5
O=C(Cn1nc(CNc2ccc(Cl)cc2)[n+]2c1CCCCC2)c1ccccc1	-5.48
COc1ccc(NCc2nn(CC(=O)c3ccc(Br)cc3)c3[n+]2CCCCC3)cc1	8.75
COc1ccc(C(=O)Cn2nc(CNc3ccc(Br)cc3)[n+]3c2CCCCC3)cc1	1.1
COC(=O)CNC(c1ccccc1)c1cc(Cl)ccc1NC(=O)c1cccc(Cl)c1 (stereo unspecified)	-1.38
COCc1cnc(C)nc1N	-2.28
CCCCOc1ccc(Cc2cnc(N)nc2N)cc1	-18.3

SMILES	inhibition [%]
COc1ccccc1OCc1nc2ccccc2n1C	-1.73
O=C(NNC(=O)C(c1ccccc1)c1ccccc1)c1cccs1	-3.78
CN1CCN(c2ccc(NC(=O)c3ccc(Br)o3)cc2)CC1	-0.39
CN1CCN(c2ccc(NC(=O)c3ccc(-c4ccc(Cl)cc4)o3)cc2)CC1	14.7
Cc1ccc(NC(=O)CSc2nnc(CNC(=O)c3ccco3)o2)cc1Cl	-4.93
CCCCCCCC(=O)NNC(=O)CCC(=O)O	-4.06
CCCCC(=O)NC(=S)NNC(=O)CCc1ccccc1	-4.48
CCCCC(=O)NC(=S)Nc1cccc(NC(=O)CC)c1	-1.01
CCCCCC(=O)NC(=S)NC1C2CC3CC(C2)CC1C3 (stereo unspecified)	14.6
CCCCCC(=O)NNC(=S)NC(=O)c1ccc([N+](=O)[O-])cc1	-13
CCCCC(=O)NC(=S)NNC(=O)CC#N	15.9
CCCCC(=O)NNC(=S)NC(=O)c1ccc(C)cc1	12.1
CCCCC(=O)NNC(=S)NC(=O)C(c1ccccc1)c1ccccc1	-0.63
O=C(CNc1cccc(S(=O)(=O)N2CCOCC2)c1)N1CCc2ccccc21	-12.4
Cc1cc(-n2c(=S)sc3c(=O)n(-c4ccc(F)cc4)c(SCC(=O)O)nc32)ccc1Cl	2.23
CN(c1ccccc1)S(=O)(=O)c1ccc(NC(=O)c2ccc(F)cc2)cc1	-3.04
Cc1cc(OCC(=O)Nc2ccc(OCc3ccccc3)cc2)nc(C(C)C)n1	-4.55
O=C(CCn1cnc(-c2ccccc2)c1-c1ccccc1)N/N=C/c1ccccc1O	-2.92
COc1cccc(-c2ccc(SCC(=O)NC3CCCC3)nn2)c1	-7.47

SMILES	inhibition [%]
CCN1CCN(C(=O)CCS(=O)(=O)c2cc3c(cc2Cl)NC(=O)CO3)CC1	12.4
CCn1c(C)cc(/C=C2/SC(=S)N(CC(=O)O)C2=O)c1C	6.61
O=C(Oc1cccc(NC(=O)c2ccco2)c1)c1cccc(S(=O)(=O)N2CCCCC2)c1	2.38
CCN(CC)CCn1c(=N)n(CC(=O)c2ccc(Br)s2)c2ccccc21	14.1
Cn1c(=N)n(CC(=O)c2ccc(Br)s2)c2ccccc21	-0.89
CCn1c(=N)n(CC(=O)c2ccc(Br)s2)c2ccccc21	11.2
N=c1n(CC(=O)c2cccs2)c2ccccc2n1Cc1ccccc1	11.7
CCc1cc(CNC(=O)C2CCC(=O)N(CCc3ccc(OC)cc3)C2)on1 (stereo unspecified)	-3.38
CCOC(=O)C1=C(c2ccccc2)NC(N)=NC1c1ccc(OCc2ccc(Cl)cc2)c(OC)c1 (stereo unspecified)	0.34
CCOC(=O)C1=C(c2ccccc2)Nc2ncnn2C1c1ccc(C(=O)O)cc1 (stereo unspecified)	-0.92
Cc1ccc(SCc2cc(=O)[nH]c(N3CCOCC3)n2)cc1	4.21
C#CCOCCOCCOCCNc1nc(N2CCN(C(=O)CCCCCCCCCCNC(=O)Cn3cc(C[C@@H](C)O)nn3)CC2)nc(N2CCN(C(=O)CCCCCCCCCCNC(=O)[C@H](CCCN=C(N)N)n3cc(C[C@@H](C)CC)nn3)CC2)n1	25.7
C#CCOCCOCCOCCNc1nc(N2CCN(C(=O)CCCCCCCCCCNC(=O)[C@H](CCCCN)n3cc(CCCC(=O)O)nn3)CC2)nc(N2CCN(C(=O)CCCCCCCCCCNC(=O)[C@H](CCCCN)n3cc(CCCC(=O)O)nn3)CC2)n1	0.23
C#CCOCCOCCOCCNc1nc(N2CCN(C(=O)CCCCCCCCCCNC(=O)[C@H](CCCCN)n3cc(C[C@@H](C)CC)nn3)CC2)nc(N2CCN(C(=O)CCCCCCCCCCNC(=O)[C@@H]([C@H](C)O)n3cc(C)nn3)CC2)n1	51.8
C#CCOCCOCCOCCNc1nc(N2CCN(C(=O)CCCCCCCCCCNC(=O)[C@H](CCCCN)n3cc(CCO)nn3)CC2)nc(N2CCN(C(=O)CCCCCCCCCCNC(=O)[C@H](CCCCN)n3cc(CCCC(=O)O)nn3)CC2)n1	-30.2
C#CCOCCOCCOCCNc1nc(N2CCN(C(=O)CCCCCCCCCCNC(=O)[C@@H](CCSC)n3cc(CCO)nn3)CC2)nc(N2CCN(C(=O)CCCCCCCCCCNC(=O)[C@H](CCCN=C(N)N)n3cc(C[C@@H](C)CC)nn3)CC2)n1	-10.5
C#CCOCCOCCOCCNc1nc(N2CCN(C(=O)CCCCCCCCCCNC(=O)[C@H](CCCCN)n3cc(C)nn3)CC2)nc(N2CCN(C(=O)CCCCCCCCCCNC(=O)[C@H](CCCCN)n3cc(CCCC(=O)O)nn3)CC2)n1	-29.8
C#CCOCCOCCOCCNc1nc(N2CCN(C(=O)CCCCCCCCCCNC(=O)[C@H](CCCCN)n3cc(CCCC(=O)O)nn3)CC2)nc(N2CCN(C(=O)CCCCCCCCCCNC(=O)[C@H](CCCN=C(N)N)n3cc(C[C@@H](C)CC)nn3)CC2)n1	13.7
